{"source": "PubChem BioAssay (Tox21)", "note": "Results filed as inconclusive are left out. Entries that show only a call come without a potency. Activity calls are given as the source filed them. Calls come from the whole dose curve; as a rule, active = well fitted cell-killing curve with a large enough effect in the repeat runs; inconclusive = weak or mixed curves, or effect the other way; inactive = flat fitted curve, though single readings scatter. Potency is the fitted concentration of half-maximal effect."}
{"experiment": "qHTS RealTime-Glo MT Cell Viability Assay in HepG2 cells - 40 hour (AID 1224870); note: nearly all actives have a fitted effect of over 50% in size", "settings": "RealTime-Glo luminescence; series mostly up to 76.8 µM", "from_the_text": "National Center for Advancing Translational Sciences [NCATS]\nNIH Chemical Genomics Center [NCGC]\nU.S. Environmental Protection Agency [EPA]\nNational Institutes of Environmental Health Sciences [NIEHS]\nNational Toxicology Program [NTP]\nU.S. Food and Drug Administration [FDA]\nMeasure of cell viability is critical in the cell-base assay. Analysis of cell viability is necessary for the characterization of cell responses to cytotoxic drugs and environmental stress. A RealTime-Glo MT Cell Viability Assay to monitor cell viability in real time of continues cell culture during 40 hours of compound treatment was used to screen Tox21 10K library compounds in HepG2 cells. The RealTime-Glo MT Cell Viability Assay is a nonlytic, homogeneous, bioluminescent method to measure cell viability in real time using a simple, plate-based method. The assay involves adding NanoLuc luciferase and a cell-permeant prosubstrate to cells in culture. Viable cells reduce the proprietary prosubstrate to generate a substrate for NanoLuc luciferase. This substrate diffuses from cells into the surrounding culture medium, where it is rapidly used by the NanoLuc Enzyme to produce a luminescent signal. The signal correlates with the number of viable cells, making the assay well suited for cytotoxicity studies.\nTox21 Assay Protocol Summary:\nThe mixture of HepG2 cell suspension and reagents were dispensed at 600cells/6 ul/well in 1536-well tissue culture treated black solid bottom plates using a Multidrop dispenser. After the assay plates were incubated at a 37 C/5% CO2 incubator for 5 hours, 23 nL of compounds dissolved in DMSO, positive and negative controls was transferred to the assay plate by a pintool work station. The plates were incubated at 37 C for 40 hours. The luminescence intensity were measured at 0h, 8h, 16h, 24h, 32h and 40h time points using ViewLux plate reader during compound treatment."}
{"molecule": "O=C(Nc1ccccc1)N(Cc1ccc(Cl)cc1)C1CCCC1", "Potency": "inactive"}
{"molecule": "Cc1nnc2n1-c1sc(CCC(=O)N3CCOCC3)cc1C(c1ccccc1Cl)=NC2", "Potency": "inactive"}
{"molecule": "CC(C)COP(=O)(OCC(C)C)OCC(C)C", "Potency": "inactive"}
{"molecule": "ClCCCN1CCN(c2cccc(Cl)c2)CC1", "Potency": "inactive"}
{"molecule": "Cc1ccccc1CO[C@@H]1C[C@@]2(C(C)C)CC[C@]1(C)O2", "Potency": "inactive"}
{"molecule": "N#Cc1c(Cl)cccc1Cl", "Potency": "inactive"}
{"molecule": "O=C(Cc1ccccc1)OCc1ccccc1", "Potency": "inactive"}
{"molecule": "CCOP(=S)(OCC)SCSP(=S)(OCC)OCC", "Potency": "inactive"}
{"molecule": "COc1cc(OC)nc(Oc2cccc(Oc3nc(OC)cc(OC)n3)c2C(=O)O)n1", "Potency": "inactive"}
{"molecule": "CCCCCCI", "Potency": "24.6 µM (active)"}
{"molecule": "ClC(Cl)Br", "Potency": "inactive"}
{"molecule": "COc1ccc2c(c1OC)CN1CCc3cc4c(cc3C1C2)OCO4", "note": "(stereo not given)", "Potency": "inactive"}
{"molecule": "CN1C(=S)CN=C(c2ccccc2)c2cc(Cl)ccc21", "Potency": "inactive"}
{"molecule": "COC(=O)c1c(C(F)F)nc(C(F)(F)F)c(C2=NCCS2)c1CC(C)C", "Potency": "inactive"}
{"molecule": "O=C(O)c1ccc2[nH]cc(CCCCN3CC=C(c4ccccc4)CC3)c2c1", "Potency": "inactive"}
{"molecule": "NC(=O)c1cc([N+](=O)[O-])cc([N+](=O)[O-])c1", "Potency": "inactive"}
{"molecule": "COc1cc(OC)nc(NC(=O)NS(=O)(=O)c2ncccc2OCC(F)(F)F)n1", "Potency": "inactive"}
{"molecule": "O=C(Nc1ccccc1)c1ccccc1I", "Potency": "inactive"}
{"molecule": "CCS(=O)(=O)C(C)(C)S(=O)(=O)CC", "Potency": "inactive"}
{"molecule": "O=C1OC(=O)C2C1C1(Cl)C(Cl)=C(Cl)C2(Cl)C1(Cl)Cl", "note": "(stereo not given)", "Potency": "inactive"}
{"molecule": "CC(=O)C(Cl)Cl", "Potency": "inactive"}
{"molecule": "CNCC(=O)c1ccc(O)c(O)c1", "Potency": "inactive"}
{"molecule": "c1cc[c]([Hg][c]2ccccc2)cc1", "Potency": "inactive"}
{"molecule": "COP(=S)(OC)Oc1ccc(S(N)(=O)=O)cc1", "Potency": "inactive"}
{"molecule": "CNC(=O)N(C)c1nc2ccccc2s1", "Potency": "inactive"}
{"molecule": "CCOC(=O)NC(=S)Nc1ccccc1NC(=S)NC(=O)OCC", "Potency": "inactive"}
{"molecule": "CN1CCN(C(=O)O[C@H]2c3nccnc3C(=O)N2c2ccc(Cl)cn2)CC1", "Potency": "inactive"}
{"molecule": "CNC(=O)Oc1cccc(C(C)C)c1", "Potency": "inactive"}
{"molecule": "COc1ccc(C(=O)N2CCCC2=O)cc1", "Potency": "inactive"}
{"molecule": "CCOP(=S)(OCC)Oc1cc(-c2ccccc2)on1", "Potency": "inactive"}
{"molecule": "O=C1CN2CCOC2(c2ccccc2Cl)c2cc(Cl)ccc2N1", "note": "(stereo not given)", "Potency": "inactive"}
{"molecule": "COC(C)(C)C", "Potency": "inactive"}
{"molecule": "CNC(=O)Oc1c(C(C)(C)C)cc(C)cc1C(C)(C)C", "Potency": "inactive"}
{"molecule": "COC(=O)C(C)Oc1ccc(Oc2ccc(Cl)cc2Cl)cc1", "note": "(stereo not given)", "Potency": "inactive"}
{"molecule": "CN(C)CCc1ccc(O)cc1", "Potency": "inactive"}
{"molecule": "O=S(=O)(O)C(F)(F)C(F)(F)C(F)(F)C(F)(F)C(F)(F)C(F)(F)F", "Potency": "inactive"}
{"molecule": "N#CCNCC#N", "Potency": "inactive"}
{"molecule": "NC1=NC(=O)C(c2ccccc2)O1", "note": "(stereo not given)", "Potency": "inactive"}
{"molecule": "O=C(NCO)NCO", "Potency": "inactive"}
{"molecule": "CCCSC(=O)N(CCC)CCC", "Potency": "inactive"}
